For one sequence, binding signal results are on record in paper PMC7862700, “An all-to-all approach to the identification of sequence-specific readers for epigenetic DNA modifications on cytosine”.

Holding throughout (assay): DAPPL (digital affinity profiling via proximity ligation, sequencing); 10 mM Tris-HCl pH 7.5, 50 mM NaCl, 1 mM DTT, 4% glycerol, room temperature, 30 min; GST-TFs on glutathione beads, 16-mer random dsDNA library, 0.1% formaldehyde crosslink after washing; high values mean tight binding
Assay [1] addresses T1, FEV (Homo sapiens, UniProt Q99581 1-238).
T1 sequence: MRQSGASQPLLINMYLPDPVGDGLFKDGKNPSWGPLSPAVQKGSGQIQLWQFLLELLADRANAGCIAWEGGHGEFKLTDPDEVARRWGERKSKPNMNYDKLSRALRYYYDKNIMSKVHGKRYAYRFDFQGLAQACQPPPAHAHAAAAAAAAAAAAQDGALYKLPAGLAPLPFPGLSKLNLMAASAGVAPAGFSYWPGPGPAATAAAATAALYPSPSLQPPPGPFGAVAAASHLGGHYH
As to conditions: protein: recombinant; tags: N-terminal GST; dsDNA, one strand shown. The method in brief: (§1)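 A tag-only sample was pooled with DNA-barcoded human transcription factors that had been expressed in yeast as GST fusions and captured on glutathione beads. The pools were incubated for 30 min at room temperature with 200 nmole of a random double-stranded 16-mer DNA library in Tris/NaCl/DTT/glycerol buffer, then washed, crosslinked with 0.1% formaldehyde, proximity-ligated (BsaI/T4 ligase, 1 h, 37 °C), PCR-amplified and sequenced on an Illumina NextSeq500. Binding signal is each hexamer's read frequency for a factor divided by its frequency for the tag-only sample.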

For assay [2], the target named is ETV5 (Homo sapiens, UniProt P41161 1-510). Conditions: protein: recombinant; tags: N-terminal GST; dsDNA, one strand shown. An outline of the steps:
as §1

The target of assay [3] is HSF1 (Homo sapiens, UniProt Q00613 1-529). As to conditions: protein: recombinant; tags: N-terminal GST; chain copies: 3; dsDNA, one strand shown. An outline of the steps:
as §1

Assay [4] addresses T2, SPIC (Homo sapiens, UniProt Q8N5J4 1-248).
T2 sequence: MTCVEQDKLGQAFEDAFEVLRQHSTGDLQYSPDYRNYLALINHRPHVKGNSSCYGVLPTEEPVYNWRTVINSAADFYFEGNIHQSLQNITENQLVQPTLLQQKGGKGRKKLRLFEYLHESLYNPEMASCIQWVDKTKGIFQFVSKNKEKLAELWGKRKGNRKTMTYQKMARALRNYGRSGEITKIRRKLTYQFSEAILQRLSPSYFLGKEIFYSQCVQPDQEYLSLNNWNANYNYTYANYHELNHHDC
Conditions: protein: recombinant; tags: N-terminal GST; dsDNA, one strand shown. The method in brief: as §1

In assay [5] the target is ELF4 (Homo sapiens, UniProt Q99607 1-663). Conditions: protein: recombinant; tags: N-terminal GST; dsDNA, one strand shown. An outline of the steps: as §1
ELF4, sequence (Q99607 whole entry): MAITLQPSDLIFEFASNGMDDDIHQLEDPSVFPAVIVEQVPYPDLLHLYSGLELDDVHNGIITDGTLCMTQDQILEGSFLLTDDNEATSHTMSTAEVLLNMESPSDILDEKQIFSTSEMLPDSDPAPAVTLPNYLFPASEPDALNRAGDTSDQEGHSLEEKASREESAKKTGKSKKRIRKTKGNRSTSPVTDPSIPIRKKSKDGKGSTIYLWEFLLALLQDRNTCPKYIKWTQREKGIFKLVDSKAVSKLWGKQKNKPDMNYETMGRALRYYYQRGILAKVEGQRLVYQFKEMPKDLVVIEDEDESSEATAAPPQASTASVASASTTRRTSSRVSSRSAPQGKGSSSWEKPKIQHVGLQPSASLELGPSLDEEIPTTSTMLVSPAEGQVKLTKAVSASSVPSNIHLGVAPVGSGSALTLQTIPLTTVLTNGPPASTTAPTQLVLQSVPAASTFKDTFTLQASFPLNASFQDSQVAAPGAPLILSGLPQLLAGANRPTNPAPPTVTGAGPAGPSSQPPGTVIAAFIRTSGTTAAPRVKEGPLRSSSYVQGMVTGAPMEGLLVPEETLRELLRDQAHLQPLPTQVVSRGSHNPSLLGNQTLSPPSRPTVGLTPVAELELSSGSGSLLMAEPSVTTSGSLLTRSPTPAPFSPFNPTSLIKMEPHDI
Assay [6] concerns the target T3, ELK4 (Homo sapiens, UniProt P28324-2 1-405).
T3 sequence: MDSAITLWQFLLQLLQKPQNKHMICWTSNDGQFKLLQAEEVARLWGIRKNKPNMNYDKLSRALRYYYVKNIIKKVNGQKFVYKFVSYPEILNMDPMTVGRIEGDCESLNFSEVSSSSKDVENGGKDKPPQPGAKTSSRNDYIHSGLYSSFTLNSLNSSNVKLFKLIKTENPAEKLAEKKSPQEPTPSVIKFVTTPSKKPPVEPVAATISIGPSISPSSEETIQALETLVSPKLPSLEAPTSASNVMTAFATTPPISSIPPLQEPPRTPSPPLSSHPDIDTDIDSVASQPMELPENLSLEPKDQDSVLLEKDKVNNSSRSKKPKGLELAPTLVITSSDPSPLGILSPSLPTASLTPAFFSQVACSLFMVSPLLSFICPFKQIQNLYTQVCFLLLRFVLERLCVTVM
Conditions: protein: recombinant; tags: N-terminal GST; dsDNA, one strand shown. The method in brief:
as §1

In assay [7] the target is T4, ETV2 (Homo sapiens, UniProt O00321 1-342).
T4 sequence: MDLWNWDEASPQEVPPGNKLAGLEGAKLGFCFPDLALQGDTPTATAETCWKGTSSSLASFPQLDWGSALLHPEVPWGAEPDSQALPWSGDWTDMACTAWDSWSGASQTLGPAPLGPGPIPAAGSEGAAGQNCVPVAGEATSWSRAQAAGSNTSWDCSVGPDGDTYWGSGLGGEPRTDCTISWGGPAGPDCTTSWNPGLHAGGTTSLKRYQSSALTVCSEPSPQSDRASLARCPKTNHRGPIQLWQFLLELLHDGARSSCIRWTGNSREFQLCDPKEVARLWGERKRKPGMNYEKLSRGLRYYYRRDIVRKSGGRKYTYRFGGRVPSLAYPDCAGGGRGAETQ
As to conditions: protein: recombinant; tags: N-terminal GST; dsDNA, one strand shown. The method in brief:
as §1

In assay [8] the target is T5, ELF3 (Homo sapiens, UniProt P78545 1-371).
T5 sequence: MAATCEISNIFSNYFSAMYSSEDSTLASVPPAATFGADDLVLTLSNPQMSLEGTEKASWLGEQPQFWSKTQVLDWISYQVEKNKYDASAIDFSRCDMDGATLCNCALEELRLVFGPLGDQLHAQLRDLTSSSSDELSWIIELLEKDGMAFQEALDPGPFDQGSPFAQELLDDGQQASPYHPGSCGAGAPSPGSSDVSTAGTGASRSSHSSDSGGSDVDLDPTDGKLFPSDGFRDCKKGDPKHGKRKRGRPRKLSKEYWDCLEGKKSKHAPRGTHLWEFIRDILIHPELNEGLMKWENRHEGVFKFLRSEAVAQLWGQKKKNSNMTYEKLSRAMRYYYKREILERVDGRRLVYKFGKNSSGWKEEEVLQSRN
Conditions: protein: recombinant; tags: N-terminal GST; dsDNA, one strand shown. An outline of the steps:
as §1

The target of assay [9] is CRX (Homo sapiens, UniProt O43186 1-299). As to conditions: protein: recombinant; tags: N-terminal GST; dsDNA, one strand shown. An outline of the steps:
as §1

Assay [10] has as its target ETV1 (Homo sapiens, UniProt P50549 1-477). Conditions: protein: recombinant; tags: N-terminal GST; dsDNA, one strand shown. An outline of the steps: as §1
The target in assay [11] is T6, ERF (Homo sapiens, UniProt P50548 1-548).
T6 sequence: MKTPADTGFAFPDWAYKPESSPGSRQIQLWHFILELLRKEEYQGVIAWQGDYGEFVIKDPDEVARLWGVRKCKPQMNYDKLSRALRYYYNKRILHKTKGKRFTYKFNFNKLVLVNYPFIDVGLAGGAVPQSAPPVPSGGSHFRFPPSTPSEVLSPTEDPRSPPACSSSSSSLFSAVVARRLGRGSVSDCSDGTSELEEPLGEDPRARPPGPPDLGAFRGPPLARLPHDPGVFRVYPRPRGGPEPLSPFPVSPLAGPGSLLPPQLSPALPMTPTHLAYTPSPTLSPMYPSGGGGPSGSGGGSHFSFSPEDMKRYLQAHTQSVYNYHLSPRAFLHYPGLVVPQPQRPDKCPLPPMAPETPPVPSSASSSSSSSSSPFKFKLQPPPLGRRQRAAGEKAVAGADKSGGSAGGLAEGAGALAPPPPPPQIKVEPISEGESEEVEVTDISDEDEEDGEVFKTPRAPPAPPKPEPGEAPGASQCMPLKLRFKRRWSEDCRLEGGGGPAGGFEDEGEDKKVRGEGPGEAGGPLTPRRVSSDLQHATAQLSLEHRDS
Conditions: protein: recombinant; tags: N-terminal GST; dsDNA, one strand shown. The method in brief:
as §1

Assay [12] deals with T7, ETV3L (Homo sapiens, UniProt Q6ZN32 1-361).
T7 sequence: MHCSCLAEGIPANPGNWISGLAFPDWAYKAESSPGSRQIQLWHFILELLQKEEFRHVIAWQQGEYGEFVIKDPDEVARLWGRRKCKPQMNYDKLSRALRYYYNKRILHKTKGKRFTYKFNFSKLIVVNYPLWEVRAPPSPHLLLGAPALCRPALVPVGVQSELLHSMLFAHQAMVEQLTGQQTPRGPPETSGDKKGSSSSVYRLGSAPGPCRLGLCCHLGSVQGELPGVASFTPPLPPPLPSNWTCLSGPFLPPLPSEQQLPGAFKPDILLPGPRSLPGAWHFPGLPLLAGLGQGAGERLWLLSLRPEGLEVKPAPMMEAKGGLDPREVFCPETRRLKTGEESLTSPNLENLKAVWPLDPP
As to conditions: protein: recombinant; tags: N-terminal GST; dsDNA, one strand shown. The method in brief: as §1

Assay [13] addresses T8, ETS2 (Homo sapiens, UniProt P15036 1-469).
T8 sequence: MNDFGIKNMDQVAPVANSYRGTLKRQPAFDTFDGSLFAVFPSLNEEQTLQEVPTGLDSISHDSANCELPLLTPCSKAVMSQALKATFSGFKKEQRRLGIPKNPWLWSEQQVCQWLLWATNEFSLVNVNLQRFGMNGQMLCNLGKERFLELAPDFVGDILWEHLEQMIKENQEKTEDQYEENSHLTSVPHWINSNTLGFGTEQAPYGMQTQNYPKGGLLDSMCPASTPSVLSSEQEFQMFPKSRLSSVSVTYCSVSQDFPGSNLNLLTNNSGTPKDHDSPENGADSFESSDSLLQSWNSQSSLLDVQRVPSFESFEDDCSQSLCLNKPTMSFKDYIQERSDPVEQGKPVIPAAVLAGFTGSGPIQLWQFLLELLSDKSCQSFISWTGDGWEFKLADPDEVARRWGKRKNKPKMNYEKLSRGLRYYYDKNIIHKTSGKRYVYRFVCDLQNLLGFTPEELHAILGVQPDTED
Conditions: protein: recombinant; tags: N-terminal GST; dsDNA, one strand shown. The method in brief:
as §1

In assay [14] the target is T9, SPDEF (Homo sapiens, UniProt O95238 1-335).
T9 sequence: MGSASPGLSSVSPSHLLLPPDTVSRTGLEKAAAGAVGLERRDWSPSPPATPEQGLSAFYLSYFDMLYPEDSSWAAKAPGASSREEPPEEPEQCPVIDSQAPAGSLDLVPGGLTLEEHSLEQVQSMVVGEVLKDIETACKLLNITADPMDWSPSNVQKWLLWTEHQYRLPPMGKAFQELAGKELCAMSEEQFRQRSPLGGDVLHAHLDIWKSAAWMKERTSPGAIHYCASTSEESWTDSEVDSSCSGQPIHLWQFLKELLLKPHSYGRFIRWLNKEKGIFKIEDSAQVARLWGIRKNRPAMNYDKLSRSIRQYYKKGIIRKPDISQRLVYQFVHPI
As to conditions: protein: recombinant; tags: N-terminal GST; dsDNA, one strand shown. An outline of the steps:
as §1

Assay [15] has as its target T10, ETV7 (Homo sapiens, UniProt Q9Y603 1-341).
T10 sequence: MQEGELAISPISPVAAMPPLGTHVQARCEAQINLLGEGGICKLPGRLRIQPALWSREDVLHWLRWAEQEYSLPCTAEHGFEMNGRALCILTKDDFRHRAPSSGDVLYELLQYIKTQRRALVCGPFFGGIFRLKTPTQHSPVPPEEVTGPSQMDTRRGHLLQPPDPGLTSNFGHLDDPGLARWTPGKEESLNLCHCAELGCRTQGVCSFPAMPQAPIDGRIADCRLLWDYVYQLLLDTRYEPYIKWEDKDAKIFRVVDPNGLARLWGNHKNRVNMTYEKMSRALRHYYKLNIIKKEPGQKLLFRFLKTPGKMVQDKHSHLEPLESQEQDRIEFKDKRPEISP
As to conditions: protein: recombinant; tags: N-terminal GST; dsDNA, one strand shown. The method in brief: as §1

Assay [16] concerns the target T11, ELF5 (Homo sapiens, UniProt Q9UKW6-2 1-255).
T11 sequence: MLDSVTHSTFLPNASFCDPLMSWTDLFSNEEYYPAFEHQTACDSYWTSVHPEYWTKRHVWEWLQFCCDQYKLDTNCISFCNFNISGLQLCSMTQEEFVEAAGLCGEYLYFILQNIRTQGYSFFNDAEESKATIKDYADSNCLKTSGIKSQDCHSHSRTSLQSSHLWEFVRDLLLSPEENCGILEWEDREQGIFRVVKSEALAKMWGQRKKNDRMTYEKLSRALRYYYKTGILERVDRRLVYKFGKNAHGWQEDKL
Conditions: protein: recombinant; tags: N-terminal GST; dsDNA, one strand shown. The method in brief:
as §1

Assay [17] concerns the target T12, ETV3 (Homo sapiens, UniProt P41162-2 1-143).
T12 sequence: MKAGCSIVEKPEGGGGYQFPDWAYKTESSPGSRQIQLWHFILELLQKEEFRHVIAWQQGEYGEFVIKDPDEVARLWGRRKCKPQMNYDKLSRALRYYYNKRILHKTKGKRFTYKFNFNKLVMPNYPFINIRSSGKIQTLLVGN
Conditions: protein: recombinant; tags: N-terminal GST; dsDNA, one strand shown. The method in brief: as §1

Assay [18] concerns the target ETV6 (Homo sapiens, UniProt P41212 1-452). Conditions: protein: recombinant; tags: N-terminal GST; dsDNA, one strand shown. An outline of the steps: as §1

ETV6, sequence (P41212 whole entry): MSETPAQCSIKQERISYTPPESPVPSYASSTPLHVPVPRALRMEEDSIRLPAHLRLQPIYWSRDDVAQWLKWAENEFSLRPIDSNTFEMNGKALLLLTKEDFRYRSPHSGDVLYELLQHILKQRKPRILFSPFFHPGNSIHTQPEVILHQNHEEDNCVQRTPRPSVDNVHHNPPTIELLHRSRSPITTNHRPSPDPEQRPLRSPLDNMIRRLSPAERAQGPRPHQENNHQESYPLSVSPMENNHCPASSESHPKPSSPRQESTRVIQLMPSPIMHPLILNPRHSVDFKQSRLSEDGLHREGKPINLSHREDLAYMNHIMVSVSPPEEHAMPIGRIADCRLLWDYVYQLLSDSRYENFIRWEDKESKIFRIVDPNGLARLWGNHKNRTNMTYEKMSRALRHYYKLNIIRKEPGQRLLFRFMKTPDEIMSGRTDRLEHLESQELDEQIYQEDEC
CRX, sequence (O43186 whole entry): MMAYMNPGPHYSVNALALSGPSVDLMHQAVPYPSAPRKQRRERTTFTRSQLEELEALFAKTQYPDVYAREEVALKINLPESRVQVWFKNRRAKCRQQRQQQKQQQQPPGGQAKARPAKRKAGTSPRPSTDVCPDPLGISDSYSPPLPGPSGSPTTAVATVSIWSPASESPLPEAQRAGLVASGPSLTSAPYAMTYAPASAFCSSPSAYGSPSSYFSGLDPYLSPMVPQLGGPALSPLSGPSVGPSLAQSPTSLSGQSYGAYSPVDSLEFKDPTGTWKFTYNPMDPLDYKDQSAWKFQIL
HSF1, sequence (Q00613 whole entry): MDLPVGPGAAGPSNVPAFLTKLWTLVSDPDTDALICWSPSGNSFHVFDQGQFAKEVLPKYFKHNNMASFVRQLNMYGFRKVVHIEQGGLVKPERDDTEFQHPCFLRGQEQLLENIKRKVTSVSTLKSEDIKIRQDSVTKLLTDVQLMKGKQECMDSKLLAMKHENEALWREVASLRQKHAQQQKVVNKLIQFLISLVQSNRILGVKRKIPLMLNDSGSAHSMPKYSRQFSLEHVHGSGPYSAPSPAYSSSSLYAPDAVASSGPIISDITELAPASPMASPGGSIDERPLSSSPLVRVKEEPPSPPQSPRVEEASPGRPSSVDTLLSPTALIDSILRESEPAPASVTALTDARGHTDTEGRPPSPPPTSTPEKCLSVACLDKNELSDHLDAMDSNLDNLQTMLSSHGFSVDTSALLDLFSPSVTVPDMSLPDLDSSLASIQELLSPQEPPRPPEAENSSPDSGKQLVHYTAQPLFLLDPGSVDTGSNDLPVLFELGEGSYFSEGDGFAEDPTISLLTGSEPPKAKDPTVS
ETV1, sequence (P50549 whole entry): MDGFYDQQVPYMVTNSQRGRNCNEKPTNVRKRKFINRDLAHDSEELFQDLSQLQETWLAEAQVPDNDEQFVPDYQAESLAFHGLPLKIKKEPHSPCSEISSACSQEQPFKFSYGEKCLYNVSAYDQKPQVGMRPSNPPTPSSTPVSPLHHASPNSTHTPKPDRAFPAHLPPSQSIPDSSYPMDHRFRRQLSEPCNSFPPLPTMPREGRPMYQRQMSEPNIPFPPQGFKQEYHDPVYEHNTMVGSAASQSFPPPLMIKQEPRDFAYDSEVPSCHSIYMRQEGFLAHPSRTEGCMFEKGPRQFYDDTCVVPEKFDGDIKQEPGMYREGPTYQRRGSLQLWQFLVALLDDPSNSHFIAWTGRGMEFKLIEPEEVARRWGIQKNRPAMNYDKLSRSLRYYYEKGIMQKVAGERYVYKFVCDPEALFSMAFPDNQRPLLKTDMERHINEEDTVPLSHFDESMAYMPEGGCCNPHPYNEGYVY
ETV5, sequence (P41161 whole entry): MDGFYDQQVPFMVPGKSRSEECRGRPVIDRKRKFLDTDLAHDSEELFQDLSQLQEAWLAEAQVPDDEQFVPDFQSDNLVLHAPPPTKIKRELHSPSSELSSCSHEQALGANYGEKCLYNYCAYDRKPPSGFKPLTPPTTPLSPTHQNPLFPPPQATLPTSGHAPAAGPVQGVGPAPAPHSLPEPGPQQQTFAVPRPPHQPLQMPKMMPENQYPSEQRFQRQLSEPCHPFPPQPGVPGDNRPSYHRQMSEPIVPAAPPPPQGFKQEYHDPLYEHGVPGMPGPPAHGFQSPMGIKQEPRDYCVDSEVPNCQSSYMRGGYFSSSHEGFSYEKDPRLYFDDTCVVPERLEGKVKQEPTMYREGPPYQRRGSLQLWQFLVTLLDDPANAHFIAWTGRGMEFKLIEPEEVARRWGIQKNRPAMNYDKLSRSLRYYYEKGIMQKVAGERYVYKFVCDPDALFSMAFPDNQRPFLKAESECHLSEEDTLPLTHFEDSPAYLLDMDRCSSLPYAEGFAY

Take ATCTCT: the binding signal was 1.29 fold enrichment (6-mer frequency, TF over GST control) in assay [1]; 1.29 fold enrichment (6-mer frequency, TF over GST control) in assay [2]; 1.63 fold enrichment (6-mer frequency, TF over GST control) in assay [3]; 1.45 fold enrichment (6-mer frequency, TF over GST control) in assay [4]; 1.26 fold enrichment (6-mer frequency, TF over GST control) in assay [5]; 1.44 fold enrichment (6-mer frequency, TF over GST control) in [6]. In addition, the binding signal was 1.33 fold enrichment (6-mer frequency, TF over GST control) in assay [7]; 1.26 fold enrichment (6-mer frequency, TF over GST control) in assay [8]; 1.85 fold enrichment (6-mer frequency, TF over GST control) in assay [9]; 1.23 fold enrichment (6-mer frequency, TF over GST control) in [10]; 1.38 fold enrichment (6-mer frequency, TF over GST control) in [11]; 1.27 fold enrichment (6-mer frequency, TF over GST control) in assay [12]. Also, the binding signal in [13] is 1.29 fold enrichment (6-mer frequency, TF over GST control); in assay [14], 1.18 fold enrichment (6-mer frequency, TF over GST control); in [15], 1.14 fold enrichment (6-mer frequency, TF over GST control); in assay [16], 1.25 fold enrichment (6-mer frequency, TF over GST control); in assay [17], 1.25 fold enrichment (6-mer frequency, TF over GST control); in assay [18], 1.27 fold enrichment (6-mer frequency, TF over GST control).
